ChEMBL document CHEMBL3433997, “St. Jude Leishmania screening dataset” (2016)

Tests used:
Type in all cases: functional
[1] = molecular target: Solute carrier family 2, facilitated glucose transporter member 1 (Homo sapiens) (UniProt P11166); test: ST_JUDE_LEISH: Cytotoxicity at 2uM final concentration against transgenic Leishmania Mexicana promastigotes LmGLUT1 that are glucose transport deficient and complemented with the human glucose transporter GLUT1. Activity is measured by DNA content using SYBR green in vitro
[2] = molecular target: Hexose transporter 1 (Plasmodium falciparum) (UniProt O97467); test: ST_JUDE_LEISH: Cytotoxicity at 2uM final concentration against transgenic Leishmania Mexicana promastigotes LmPfHT that are glucose transport deficient and complemented with the Plasmodium falciparum hexose transporter. Activity is measured by DNA content using SYBR green in vitro
[3] = molecular target: Glucose transporter (Leishmania mexicana) (UniProt O61059); test: ST_JUDE_LEISH: Cytotoxicity at 2uM final concentration against transgenic Leishmania Mexicana promastigotes LmGT2 that are glucose transport deficient and complemented with the L. Mexicana glucose transporter 2. Activity is measured by DNA content using SYBR green in vitro

Solute carrier family 2, facilitated glucose transporter member 1 (Homo sapiens), sequence (P11166 whole entry): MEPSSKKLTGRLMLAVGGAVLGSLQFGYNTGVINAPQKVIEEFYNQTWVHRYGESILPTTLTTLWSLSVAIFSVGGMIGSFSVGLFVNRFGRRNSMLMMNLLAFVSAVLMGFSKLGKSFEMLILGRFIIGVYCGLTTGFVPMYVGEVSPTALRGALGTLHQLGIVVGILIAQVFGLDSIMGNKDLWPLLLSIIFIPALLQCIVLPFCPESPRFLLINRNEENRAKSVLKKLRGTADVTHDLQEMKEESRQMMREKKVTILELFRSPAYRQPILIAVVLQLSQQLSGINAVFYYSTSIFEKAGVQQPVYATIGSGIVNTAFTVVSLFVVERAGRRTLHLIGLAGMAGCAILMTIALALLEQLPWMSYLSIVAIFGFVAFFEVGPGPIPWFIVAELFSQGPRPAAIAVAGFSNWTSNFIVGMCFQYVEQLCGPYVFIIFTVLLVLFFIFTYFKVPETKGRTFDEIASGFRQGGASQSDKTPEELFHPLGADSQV

| Compound | inhibition [1] [%] | inhibition [2] [%] | inhibition [3] [%] |
| --- | --- | --- | --- |
| CC(C)(C)c1ccc(CN2CCC(NC(=O)c3ccc(-c4cccc(Cl)c4)s3)CC2)cc1 | 11.2 | 8.67 | 7.09 |
| COc1ccc(CN2CCCN(Cc3cccc(C(=O)Nc4ccc(C(C)(C)C)cc4)c3)CC2)cc1 | 7.71 | 5.46 | 3.17 |
| COc1ccc2ccccc2c1C=NNc1ccnc2cc(Cl)ccc12 | 1.99 | 0.95 | 1.17 |
| N#Cc1ccc2c(c1)CN(CCC1CCC(NC(=O)c3cc4cnccc4[nH]3)CC1)CC2 (stereo not drawn) | 5.36 | 3.42 | 3.7 |
| C[C@@H](N)C#Cc1cc2c(Nc3ccc(OCc4cccc(F)c4)c(Cl)c3)ncnc2s1 | 2.5 | 4.76 | 2.27 |
| CCC(=O)N(c1ccccc1)C1CCN(CCCC(NC(=O)Nc2cc(C(F)(F)F)cc(C(F)(F)F)c2)c2ccc(Cl)c(Cl)c2)CC1 (stereo not drawn) | -1.01 | 0.47 | 0.22 |
| c1ccc(Oc2ccc(Nc3ccnc4cc(-c5cccc(CN6CCOCC6)c5)ccc34)cc2)cc1 | -0.77 | 0.67 | 1.46 |
| O=C(/C=C/c1ccc(Cl)cc1)NCCCCCN1CCN(C(=O)C=Cc2ccc(Cl)c(Cl)c2)CC1 | 2.44 | 0.82 | -2.29 |
| O=C(Nc1ccc(-c2ccccc2)cc1)Nc1cccc(Cn2ncc(N3CCNCC3)c(Cl)c2=O)c1 | -0.79 | 1.65 | 6.76 |
| CC[C@H](NC(=O)c1c(CN2CCC(N3CCCCC3)CC2)c(-c2ccccc2)nc2cc(O)ccc12)c1ccccc1 | -0.16 | -0.44 | 1.08 |
| Cc1cc(O)c(-c2ccc(S(=O)(=O)c3ccc(Cl)cc3)cc2)c(C)n1 | 0.09 | 0.81 | 1.44 |
| Cc1cccc2nc(-c3ccc(-c4ccc(CNCc5cccc(N)c5)cc4)s3)[nH]c12 | 4.29 | 1.98 | 2.76 |
| O=C(/C=C/c1ccc(Cl)c(Cl)c1)NC1CCN(Cc2cccc(O)c2)CC1 | 2.92 | 4.2 | -2.96 |
| CC(C)CN1CCCN(Cc2cccc(NC(=O)c3ccc(-c4ccccc4)cc3)c2)CC1 | 0.53 | 0.24 | -5.07 |
| CN(C)CCOc1cc(O)c2c(c1)OC(C)(C)C=C2c1cccs1 | -0.97 | -1.11 | -0.34 |
| O=C(/C=C/c1ccc(Cl)cc1)NCCCCCN1CCC(c2c[nH]c3ccccc23)CC1 | 3.62 | 3.59 | 0.35 |
| c1ccc(C2CCC(N3CCC(N4CCCC4)CC3)CC2)cc1 (stereo not drawn) | 0.84 | -0.62 | 1.54 |
| COc1ccc2nc3cc(Cl)ccc3c(NCCCN3CCNCC3)c2c1 | 3.27 | 3.25 | 2.39 |
| Cc1cc(-c2ccc(O)c(CNC3CCCCC3)c2)cnc1N | 0.43 | 10.3 | 0.95 |
| COCCCNC(=O)C1CCN(C(c2ccc(Cl)cc2)c2ccc(Cl)cc2)CC1 | 2.3 | 3.44 | 4.61 |
| Cc1c(C)n(C2CCCC2)c2ncnc(OC3CCN(CC(=O)NCC4CC4)CC3)c12 | 7.05 | 5.47 | 2.01 |
| O=C(Nc1ccccc1)N(Cc1ccc(-c2cccc(CNCc3ccc4c(c3)OCO4)c2)cc1)C1CCN(Cc2ccccc2)CC1 | -0.01 | 0.92 | 2.9 |
| CCCNCc1ccc(-c2ccc(CN(CCOC)C(=O)c3cscn3)cc2)nc1 | 1.92 | 1.83 | 2.19 |
| Cc1cc(=NN=Cc2cccc(Cl)c2)c2ccc(F)cc2[nH]1 | 0.61 | 1.03 | 1.04 |

| Compound | inhibition [1] [%] | inhibition [2] [%] | inhibition [3] [%] |
| --- | --- | --- | --- |
| N#Cc1ccc(N/C(=N\c2cccc(Cl)c2Cl)NCc2ccc(Cl)cc2Cl)c(O)c1 | 9.71 | 9.71 | 9.16 |
| CC(C)C(C(=O)Nc1ccc(S(=O)(=O)N(C)C)cc1)c1ccc(Cl)cc1 (stereo not drawn) | -2.78 | -3.31 | 0.19 |
| Cc1ccc(NC(=O)c2ccc(CN3CCCN(CC4CCCCC4)CC3)cc2)cc1F | 8.8 | 6.75 | 11.2 |
| Clc1ccc(CNc2nc(NCCc3c[nH]cn3)nc(N3CCCC4CCCCC43)n2)cc1 (stereo not drawn) | 3.99 | 4.86 | 3.89 |
| Cc1cc(N(C)C2CCN(CC3CCCCC3)C2)nc(Nc2ccc(Cl)cc2)n1 (stereo not drawn) | 7.35 | 5.97 | 4.28 |
| COc1ccc(Nc2c3ccc(Cl)cc3nc3ccc(OC)cc23)cc1 | 2.45 | 4.25 | 0.01 |
| N=C(N)NN=Cc1cc2ccccc2c2ccccc12 | 8.49 | 9.7 | 4.16 |
| Cc1ccc(CN2CCN(Cc3cccc(NC(=O)c4ccc5ccccc5c4)c3)CC2)cc1C | 1.24 | 1.87 | 4.04 |
| Cc1ccc(C2CC(=O)CC(c3ccccn3)C2[N+](=O)[O-])cc1 (stereo not drawn) | -0.44 | 0.92 | -0.46 |
| Nc1ccc(-c2nc3c(ccc4ccccc43)[nH]2)cc1 | 2.25 | 1.85 | 0.2 |
| Cc1ccccc1Nc1cc(Nc2ccccc2C)c2ccccc2n1 | 42.9 | 42.2 | 16.1 |
| CNS(=O)(=O)c1ccc2c(c1)nc(C1CCN(CC3CCC(NC(=O)/C=C/c4ccc(Cl)c(Cl)c4)CC3)CC1)n2C (stereo not drawn) | 11.9 | 10.9 | 3.47 |
| CC(=O)Nc1ccc(CN2CCC(NC(=O)c3ccc(-c4ccc(N(C)C)cc4)s3)CC2)cc1 | 2.06 | 1.82 | 2.63 |
| COc1cccc(-c2nc(Nc3ccncc3)c3ncn(C)c3n2)c1 | 3.21 | 3.6 | 2.65 |
| CCNCc1ccc(-c2cc3ncnc(Nc4ccc(OCc5cccc(F)c5)c(Cl)c4)c3s2)[nH]1 | -0.88 | -3.14 | 3.41 |
| CCNc1cc(C(=O)NC(Cc2ccccc2)C(O)CNC(C)(C)CCCC(C)C)c(F)c(N2CCCS2(=O)=O)c1 (stereo not drawn) | -2.99 | -1.24 | 1.59 |
| CC(C)Oc1cc2c(cc1NS(=O)(=O)c1ccc(-c3cccs3)cc1)CCN(C)CC2 | 5.11 | 2.07 | 1.94 |
| c1cc(-c2ccc(CN3CCCCC3)cc2)cc(-c2nc3ccccc3[nH]2)c1 | 1.85 | 0.49 | 0.96 |
| CC1(C)[C@H]2CC[C@@H](CNc3nc(NCCc4c[nH]cn4)nc(NCc4cc(F)ccc4F)n3)[C@@H]1C2 | 4.07 | 0.62 | 1.36 |
| Cc1cccc2nc(-c3ccc(-c4ccc(NC(=O)Nc5ccc(Cl)cc5)cc4)cc3)[nH]c12 | -1.7 | 1.17 | -1.04 |
| CC(CN1CCN(C)CC1)C(=O)Nc1cccc(-c2cccc(-c3nc4cc(F)ccc4[nH]3)c2)c1 (stereo not drawn) | 6.87 | 5.83 | 5.91 |
| COc1ccc(NC(=O)NC2CCN(CCCOc3ccnc4cc(Cl)ccc34)C2)cc1OC (stereo not drawn) | -0.88 | -0.13 | -0.69 |
| N/C(=N\c1cccc(Cc2ccccc2)n1)NCc1ccccc1 | 2.04 | -1.19 | 3.21 |
| CCC(C)CN1CCN(c2ccc(NC(=O)c3cccs3)cc2)CC1C (stereo not drawn) | 0.37 | 0.02 | 1.01 |

| Compound | inhibition [1] [%] | inhibition [2] [%] | inhibition [3] [%] |
| --- | --- | --- | --- |
| COc1cc2c(cc1N1CCN(C)CC1)N(C(=O)Nc1ccc(-c3ccncc3)c(Cl)c1Cl)CC2 | 0.34 | 0.34 | 0.64 |
| CN1CCC(C(=O)N(Cc2ccc(-c3ccc(CNCCc4ccccc4)cn3)cc2)C2CCN(Cc3ccccc3)CC2)CC1 | 0.71 | 1.1 | -0.74 |
| COc1ccc(C(=O)CCC(=O)N(CCC2CCCN2C)Cc2ccc(-c3ccc(CNCCc4ccc(S(C)(=O)=O)cc4)cn3)cc2)cc1F (stereo not drawn) | 11.4 | 9.98 | 9.19 |
| O=c1cc(NCCCNCc2ccc(Cl)c(Cl)c2)[nH]c2cc(Cl)ccc12 | 2.05 | 3.29 | 2.73 |
| Cc1sc(N2CCN(C)CC2)nc1C(=O)Nc1ccc(F)cc1C(F)(F)F | 4.38 | 2.2 | 3.75 |
| COc1ccccc1C1CCN(C2CCC(NC(=O)/C=C/c3cc(F)cc(C(F)(F)F)c3)CC2)CC1 (stereo not drawn) | -0.82 | 0.7 | 1.96 |
| CC(C)CNCc1ccc(-c2ccccc2CNC2CCN(Cc3ccccc3)CC2)cc1 | 7.04 | 7.66 | 5.95 |
| CCOc1cc2ccccc2cc1CNCCCCCCNCc1cc2ccccc2cc1OCC | 5.01 | 7.4 | 0.64 |
| Cc1nc(NCCc2c[nH]cn2)cc(NCc2ccccc2)n1 | 3.83 | 3.44 | 3.61 |
| CC(=O)Nc1nc(C(=O)Nc2ccc(-c3cccc(-c4nc5ccccc5[nH]4)c3)cc2)cs1 | 1.93 | 2.85 | 0.42 |
| CCCNS(=O)(=O)c1ccc(NC(=O)C(C)Oc2ccc([N+](=O)[O-])cc2)cc1 (stereo not drawn) | 0.31 | 0.29 | -4.88 |
| CCCCCCN1CCN(Cc2cccc(NC(=O)c3ccc(Cl)c(Cl)c3)c2)CC1 | 5.8 | 6.59 | 4.85 |
| O=C(CCCCCNC(=O)c1ccc(O)c(-c2ccc(Cl)c(Cl)c2)c1)NC1CCCCCC1 | 4.53 | 3.51 | 4.8 |
| CCN(CC)CCN(Cc1ccc(-c2ccc(C(F)(F)F)cc2)cc1)C(=O)Cn1c(CCc2c(F)cccc2F)nc(=O)c2ccccc21 | 4.96 | 4.88 | 5.59 |
| CCC[C@@H]([C@@H](CC1CCCCC1)C(=O)N[C@@H](CCCCNS(C)(=O)=O)C(=O)Nc1nccs1)N(O)C=O | 1.61 | 3.98 | -0.28 |
| Cc1cc(NCCCOc2ccc(Cl)cc2)nc(NCc2ccccc2)n1 | 18.8 | 11.1 | 7.19 |
| CCN1CCN(CCCNc2ccnc3cc(Cl)ccc23)CC1 | 0.93 | 2.24 | 2.15 |
| Cc1cccc(-c2nn(-c3ccccc3)cc2C(=O)Nc2nnc(C)o2)c1 | -1.38 | -1.47 | 2.67 |
| CCCCNCc1ccc(-c2nc(CN(Cc3ccc(Cl)c(Cl)c3)S(=O)(=O)c3ccc(NC(C)=O)cc3)cs2)cc1 | 2.51 | 0.43 | 2.51 |
| COc1ccc(-c2ccc(NC(=O)c3ccc(C#N)cc3)cc2)cc1CN1CCCN(C)CC1 | 3.03 | 3.17 | -0.21 |
| O=C(NCCCCN1CCN(c2cccc3c2OCCO3)CC1)c1ccc(NC(=O)c2cc(Cl)cc(Cl)c2)cc1 | 2.62 | 2.75 | 3.56 |
| COc1ccc(-c2nc(NC(=O)COc3ccc(C(C)=O)cc3)sc2C)cc1 | 2.62 | 2.48 | 2.69 |
| c1ccc2c(Nc3ccc(Oc4ccc(Nc5c6ccccc6nc6ccccc56)cc4)cc3)c3ccccc3nc2c1 | 2.32 | 0.88 | -1.82 |
